Hits are enriched below; roughly 5% of the tested compounds scored in any of these assays.
HCMV inh: inhibitors of human cytomegalovirus | actives 4.5% (n = 410,000) | HFF cells, HCMV-luciferase reporter, 72 h; active compounds read low | AID 1259415 | activity change, negative = inhibition, % at 57.5 µM; in the data active = activity change below about -60%; inconclusive = no clear call, values can overlap the other calls; inactive = above about -39%
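Compounds were evaluated in HFFs infected with an HCMV luciferase reporter virus (MOI 1 PFU/cell). Luciferase in lysates collected 72 h post infection served as the replication measure.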
TbPYK inhibitor: inhibitors of Trypanosoma brucei pyruvate kinase; Potency, µM (highest dose often 76.8 µM), inactives show at the top dose activity, negative = inhibition, hits mostly inhibitors; Q57TT1; TbPYK enzyme, Kinase-Glo Plus ATP luminescence, 45 min; AID 624173; actives 0.12% (n = 410,000); also: potency is read from the fitted curve at half-maximal effect; nearly all actives have a fitted effect of over 50% in size
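In this concentration-response screen, enzyme-free wells defined baseline while DMSO plates tracked drift. Each reaction combined TbPYK, substrate, compound and 130 uM ADP for 45 min at room temperature. Kinase-Glo Plus luminescence gave the signal.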
LmPK inh: LmPK (Leishmania mexicana) enzyme inhibition; Q27686; purified LmPK, Kinase-Glo ATP luminescence, 1 h; Potency, µM (series often up to 57.5 µM), without a hit: top-dose activity change, negative = inhibition, actives largely listed as inhibitors; actives 0.37% (n = 290,000); also: potency is read from the fitted curve at half-maximal effect
Target sequence (Q27686 whole entry, looked up): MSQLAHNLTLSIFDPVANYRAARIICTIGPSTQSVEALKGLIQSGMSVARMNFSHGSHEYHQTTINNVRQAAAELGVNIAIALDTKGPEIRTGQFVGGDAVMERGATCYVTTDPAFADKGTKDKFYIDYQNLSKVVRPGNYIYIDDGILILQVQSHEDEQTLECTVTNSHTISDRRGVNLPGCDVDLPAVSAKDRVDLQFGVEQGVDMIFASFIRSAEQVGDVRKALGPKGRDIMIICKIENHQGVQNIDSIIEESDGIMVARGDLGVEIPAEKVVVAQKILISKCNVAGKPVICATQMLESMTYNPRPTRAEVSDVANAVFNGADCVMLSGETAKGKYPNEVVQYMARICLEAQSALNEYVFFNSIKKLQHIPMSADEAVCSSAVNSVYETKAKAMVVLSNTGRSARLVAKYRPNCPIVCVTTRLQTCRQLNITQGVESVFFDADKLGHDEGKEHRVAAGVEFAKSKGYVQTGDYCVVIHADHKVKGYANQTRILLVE
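Pyruvate kinase activity monitored as ATP production (luciferase luminescence). Conditions: 0.1 nM enzyme, 0.5 mM PEP, 0.1 mM ADP, 1 h, RT; normalized against uninhibited and no-enzyme wells.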
Vaccinia Venus: inhibitors of vaccinia virus (Venus reporter); Vaccinia virus Venus reporter expression, fluorescence; Potency, µM (doses to about 36.5 µM), for the others: at the highest dose activity change, negative = inhibition, most hits filed as inhibitors; actives 0.46% (n = 330,000); calls by dose curve; tested in A549 cells; also: potency is read from the fitted curve at half-maximal effect; nearly all actives have a fitted effect of over 30% in size
Vaccinia mCherry: inhibitors of vaccinia virus infection (mCherry reporter signal) | Vaccinia virus mCherry reporter infection, fluorescence | Potency, µM (top dose mostly 36.5 µM), inactives show top-dose activity change, negative = inhibition, most hits filed as inhibitors | actives 0.63% (n = 310,000); calls by dose curve; tested in A549 cells; also: potency is read from the fitted curve at half-maximal effect; nearly all actives have a fitted effect of over 35% in size
* = called active by the depositor; [ ] = dose if it differs, or a comment. Unless noted, calls follow the shape of the dose curve; as a rule, active = well fitted curve in the direction sought with a large enough effect; inconclusive = small, poorly fitted or top-dose-only effect, or another doubt; inactive = no such curve, though single readings can be large; an effect the other way counts as inactive or inconclusive. % is scaled to controls: 0 for no effect and ±100 for the full control effect.

Results for NC(=O)c1ccsc1NC(=O)CCS(=O)(=O)c1ccc(F)cc1 ?
HCMV inh: -63.4*; TbPYK inhibitor: 0.0%; Vaccinia Venus: inconclusive; Vaccinia mCherry: inconclusive

How did Cc1ccc([N+](=O)[O-])cc1S(=O)(=O)Nc1cccc(-c2ccc(N3CCCC3)nn2)c1 do in these assays?
HCMV inh: -10.5; TbPYK inhibitor: -3.7%; Vaccinia Venus: -14.9%; Vaccinia mCherry: -23.4%

How did COc1ccc2c(c1)C(C)=CC(C)(C)N2S(=O)(=O)c1ccc(C)cc1 do in these assays?
HCMV inh: -85.9*; TbPYK inhibitor: 0.3%; LmPK inh: -2.4%; Vaccinia Venus: -22.9%; Vaccinia mCherry: inconclusive

What do the screens show for `CCCN1C(=O)COc2ccc(C(=O)c3ccccc3C(=O)O)cc21`?
HCMV inh: -13.8; TbPYK inhibitor: -5.2%; LmPK inh: -0.2%; Vaccinia Venus: -17.9%; Vaccinia mCherry: -3.7%

How did CN(C)CCN(Cc1ccccc1)C(=O)C1CCN(c2ncnc3c2nc2n3CCCCC2)CC1 do in these assays?
HCMV inh: inconclusive; TbPYK inhibitor: -3.9%; LmPK inh: 1.7%

How did COc1cc(C(=O)NCC(c2ccco2)N2CCc3ccccc3C2)cc(OC)c1OC (stereo not given) do in these assays?
HCMV inh: 5.0; TbPYK inhibitor: 0.4%; Vaccinia Venus: -12.3%; Vaccinia mCherry: inactive

Results for Cc1cccc(N2CCN(C(=O)CNC(=O)c3cccc([N+](=O)[O-])c3)CC2)c1C ?
HCMV inh: -64.0*; TbPYK inhibitor: -3.2%; LmPK inh: 1.6%; Vaccinia Venus: -4.8%; Vaccinia mCherry: -9.1%

Results for Cc1occc1C(=O)N/N=C/C=C/c1ccc(N(C)C)cc1 ?
HCMV inh: 50.6; TbPYK inhibitor: 1.7%; LmPK inh: -4.2%

Results for O=C(Nc1ccc(C(F)(F)F)cc1)c1ccccc1 ?
HCMV inh: -6.2; TbPYK inhibitor: 1.3%; Vaccinia Venus: -15.6%; Vaccinia mCherry: 9.5%

What do the screens show for `COc1ccc(C(=O)COC(=O)CCNS(=O)(=O)c2ccccc2)c(OC)c1`?
HCMV inh: -27.9; TbPYK inhibitor: -5.4%; Vaccinia Venus: -6.7%; Vaccinia mCherry: inactive

How did CSCC(C)N1CCC(n2nccc2NC(=O)CCCc2ccccc2)CC1 (stereo not given) do in these assays?
HCMV inh: active; TbPYK inhibitor: -12.3%; LmPK inh: -3.4%

What do the screens show for `CCN(CC)S(=O)(=O)c1ccc2oc(SCC(=O)Nc3cc(C)on3)nc2c1`?
HCMV inh: inconclusive; TbPYK inhibitor: -14.0%; Vaccinia Venus: inconclusive; Vaccinia mCherry: 10µM*

How did COc1ccc(Cc2nnc(SCC(=O)Nc3ccc(C)cc3)n(N)c2=O)cc1 do in these assays?
HCMV inh: 21.3; TbPYK inhibitor: 9.8%; Vaccinia Venus: 7.2%; Vaccinia mCherry: -11.1%

Results for O=S(=O)(N/N=C/c1ccccc1OCc1ccc(Cl)cc1)c1ccccc1 ?
HCMV inh: -83.4*; TbPYK inhibitor: 3.2%; LmPK inh: 3.3%; Vaccinia Venus: -26.6%; Vaccinia mCherry: -19.1%

Results for [O-]/C(=C(\C(=S)Nc1ccc(SC(F)F)cc1)[n+]1ccccc1)c1cc(Cl)ccc1Cl ?
HCMV inh: -61.3*; TbPYK inhibitor: -9.2%; LmPK inh: -3.2%; Vaccinia Venus: -29.5%; Vaccinia mCherry: -3.7%

How did COC(=O)c1cc(C)nc2c1c(=O)nc(SCc1c(C)cc(C)cc1C)n2C1CC1 do in these assays?
HCMV inh: 10.4; TbPYK inhibitor: 5.8%; Vaccinia Venus: -2.5%; Vaccinia mCherry: -10.9%

What do the screens show for `Cc1ccccc1N1CCN(C(=O)c2ccc(Oc3ccc(C(F)(F)F)cn3)cc2)CC1`?
HCMV inh: -23.8; TbPYK inhibitor: 4.7%; LmPK inh: -2.9%

What do the screens show for `Cn1c(/C=C/c2cccc([N+](=O)[O-])c2)nc2ccccc2c1=O`?
HCMV inh: -61.2*; TbPYK inhibitor: 6.6%; LmPK inh: 5.9%; Vaccinia Venus: -10.3%; Vaccinia mCherry: inactive

Results for CC1CC(=O)N(CC(=O)Nc2ccc(Br)cc2)c2ccccc2S1(=O)=O (stereo not given) ?
HCMV inh: -64.3*; TbPYK inhibitor: 2.9%; LmPK inh: -1.6%

How did CCCN(CC(=O)Nc1ccccc1C)C(=O)C1CCN(c2ncnc3sc(C)c(C)c23)CC1 do in these assays?
HCMV inh: -15.3; TbPYK inhibitor: -11.2%; Vaccinia Venus: inconclusive; Vaccinia mCherry: -24.4%

How did Cc1ccc(NC(=O)CSc2nnnn2C)cc1S(=O)(=O)N(C)C do in these assays?
HCMV inh: 22.0; TbPYK inhibitor: -2.5%; LmPK inh: 0.4%; Vaccinia Venus: -11.1%; Vaccinia mCherry: inactive

How did CCn1cc(C(=O)NCCCN(CC(C)C)CC(C)C)c(=O)c2cc(S(=O)(=O)N3CCc4ccccc4C3)ccc21 do in these assays?
HCMV inh: -1.9; TbPYK inhibitor: 4.2%; Vaccinia Venus: -5.0%; Vaccinia mCherry: -12.2%

How did CCCCCc1ccc(OCCOCCn2c[n+](C)c3ccccc32)c(CCCCC)c1 do in these assays?
TbPYK inhibitor: -6.6%; LmPK inh: 5.3%; Vaccinia Venus: 11.2µM*; Vaccinia mCherry: 15.8µM*

What do the screens show for `CC(=O)Nc1ccc(NC(=O)c2nc(S(=O)(=O)Cc3cccc(C)c3)ncc2Cl)cc1`?
HCMV inh: -101.3*; TbPYK inhibitor: -3.3%; LmPK inh: -7.0%; Vaccinia Venus: -8.5%; Vaccinia mCherry: inactive

What do the screens show for `COC(=O)c1cc2sc(Cl)cc2n1CC(=O)N1CCCc2ccccc21`?
TbPYK inhibitor: 0.0%; LmPK inh: 6.9%; Vaccinia Venus: -1.0%; Vaccinia mCherry: -8.8%

Results for CN(C)C(=O)COC(=O)c1ccccc1Nc1ccc(SC(F)F)cc1 ?
HCMV inh: -66.9*; TbPYK inhibitor: 3.5%; LmPK inh: -3.1%

Results for O=C(NC1CC1)c1ccc(NS(=O)(=O)c2ccc(F)cc2)cc1 ?
HCMV inh: -10.5; TbPYK inhibitor: 5.9%; Vaccinia Venus: 5.8%; Vaccinia mCherry: -9.3%

How did CCCCNC(=O)CO/N=C(\C)c1cc2ccccc2o1 do in these assays?
HCMV inh: 18.4; TbPYK inhibitor: 3.2%; LmPK inh: 0.6%; Vaccinia Venus: -11.7%; Vaccinia mCherry: inactive

Results for O=C(N/N=C/c1cccnc1)c1cccc(NC(=O)c2cccc(Br)c2)c1 ?
HCMV inh: 8.3; TbPYK inhibitor: 2.3%; LmPK inh: -3.2%; Vaccinia Venus: 1.7%; Vaccinia mCherry: inconclusive

How did O=C(NCCS(=O)(=O)N1CCN(C(=O)c2ccco2)CC1)c1ccccc1 do in these assays?
HCMV inh: -79.1*; TbPYK inhibitor: 1.3%; Vaccinia Venus: -9.0%; Vaccinia mCherry: -0.9%
